{
  "source": "the supplement of paper PMC4206461",
  "data": [
    {"tested_on": "Pseudomonas aeruginosa PA14 dppA1-A5 penta mutant + pBBR5.DppA1 (PA14_58350)", "assay": "respiration area under curve with compound as sole nitrogen source, 24 h (OmniLog AUC (arbitrary units)); higher = more respiration / better utilisation as nitrogen source, active = 2000 or more", "details": "plate: PM8", "experimental": "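Biolog Phenotype MicroArray plates PM6-PM8: each di/tripeptide is the sole nitrogen source. Tetrazolium reduction was read in the OmniLog for 24 h at 37°C and summarised as area under the respiration curve (arbitrary units). Values below 2000 count as no respiration. Strain is the SBP penta mutant complemented with DppA1 on a plasmid under its native promoter. Lys/His/Cys peptides are excluded.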", "values": [
      {"smiles": "N[C@@H](Cc1ccc(O)cc1)C(=O)NCC(=O)NCC(=O)O", "respiration area under curve": "9440 (active)"}
    ]}
  ]
}
